From the supplement of paper PMC3334620
The full ranking holds about 33,000 sequences; the median of “E-score (-0.5 to 0.5)” is about -0.012, and the highest 2% start at about 0.29. This excerpt belongs to a sample that is enriched for the highest values.

biological target: T1, Ybr033w (UniProt P38073); test: PBM E-score (8-mer binding enrichment) (E-score (-0.5 to 0.5)); higher = stronger / more preferred TF binding; conditions: protein concentration: 200 nM; construct: GST-full length
T1 sequence: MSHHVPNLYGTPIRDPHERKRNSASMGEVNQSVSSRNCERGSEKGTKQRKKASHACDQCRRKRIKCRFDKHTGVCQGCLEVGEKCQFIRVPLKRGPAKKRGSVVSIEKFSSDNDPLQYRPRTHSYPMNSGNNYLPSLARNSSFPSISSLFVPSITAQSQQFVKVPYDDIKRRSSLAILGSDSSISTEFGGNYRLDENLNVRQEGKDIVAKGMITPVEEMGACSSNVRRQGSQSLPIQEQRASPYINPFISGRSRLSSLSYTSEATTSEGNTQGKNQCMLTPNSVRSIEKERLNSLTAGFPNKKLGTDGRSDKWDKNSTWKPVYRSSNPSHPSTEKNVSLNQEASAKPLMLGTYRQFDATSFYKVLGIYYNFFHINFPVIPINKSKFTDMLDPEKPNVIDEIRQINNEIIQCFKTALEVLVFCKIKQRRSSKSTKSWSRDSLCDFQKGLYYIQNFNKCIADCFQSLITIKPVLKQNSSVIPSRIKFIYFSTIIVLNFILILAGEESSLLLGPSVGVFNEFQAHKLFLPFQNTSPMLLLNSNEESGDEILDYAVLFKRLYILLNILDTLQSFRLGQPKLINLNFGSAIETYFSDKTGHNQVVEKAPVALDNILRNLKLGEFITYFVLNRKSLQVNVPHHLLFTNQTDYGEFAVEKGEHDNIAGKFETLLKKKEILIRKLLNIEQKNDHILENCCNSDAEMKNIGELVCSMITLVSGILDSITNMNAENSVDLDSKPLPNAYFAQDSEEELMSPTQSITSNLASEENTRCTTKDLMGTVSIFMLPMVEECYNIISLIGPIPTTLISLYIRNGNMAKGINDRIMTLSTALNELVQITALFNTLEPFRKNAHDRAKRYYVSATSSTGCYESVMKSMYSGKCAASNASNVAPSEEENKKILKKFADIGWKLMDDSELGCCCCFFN
Experimental: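 Universal 'all 10-mer' protein binding microarrays (Agilent AMADID 015681) probed with GST-tagged S. cerevisiae TFs (full-length or DBD) made by in vitro transcription/translation (PURExpress), about 100-200 nM. Bound TF was detected with fluorescent anti-GST. Each ungapped 8-mer (which stands for itself and its reverse complement) is scored by the PBM enrichment score (E-score), a modified Wilcoxon-Mann-Whitney statistic from -0.5 to +0.5, computed with the Universal PBM Analysis Suite. Scale: above 0.35 generally sequence-specific binding.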

Row | Sequence | PBM E-score
1 | CACACTGA | -0.19
2 | AGGTGTAC | 0.0056
3 | CTGGCTTC | -0.174
4 | AACCCCGA | -0.0425
5 | TGGGTGAA | 0.15
6 | ATAAAATA | 0.344
7 | CGCAAATC | -0.0144
8 | AAACCATG | 0.0309
9 | CAGTTAAA | 0.192
10 | AATTGTTG | 0.114
11 | CGGTTCTA | 0.0953
12 | AGTTAATC | 0.368
13 | CTTTATTA | 0.191
14 | ACATTAAT | 0.235
15 | ACAAGAAA | 0.206
16 | AGCTCTTC | 0.0781
17 | AAATATTG | 0.274
18 | AATACTCA | 0.229
19 | CAAGGTCG | -0.0398
20 | AATTATCT | 0.264
21 | AACGCGAT | 0.0217
22 | CACTGGGA | -0.0293

Row | Sequence | PBM E-score
23 | AATTTTGC | 0.142
24 | ACTGTGCA | 0.031
25 | CAGTCTAG | -0.137
26 | CGGTTGCA | -0.122
27 | ATAATCAT | 0.292
28 | AGGAAATC | -0.0432
29 | AAACTTAT | 0.379
30 | AGCTAATA | 0.078
31 | CATTATCG | 0.0618
32 | CGCTTATC | -0.00322
33 | CCGGATGC | -0.178
34 | AATACTCT | 0.298
35 | AATATTGT | 0.298
36 | CTATTTTA | 0.252
37 | TAAACTAA | 0.271
38 | AAATATAG | 0.305
39 | AAACTAGG | 0.0193
40 | AGGATTAA | 0.361
41 | TAGATTGA | 0.233
42 | GAATTTTA | 0.295
43 | CTAATCCC | -0.0661
44 | CGCAGGTC | -0.168

Row | Sequence | PBM E-score
45 | CGTTATTC | 0.175
46 | GAATAACC | 0.113
47 | AAGAAAAT | 0.331
48 | CAAAATAC | 0.217
49 | TGATAACA | 0.176
50 | GTATCAGA | 0.106
51 | AAATCGGC | -0.158
52 | ACGGAACT | 0.0148
53 | TATAAAAA | 0.253
54 | TACGCCCA | 0.0751
55 | GCAAAATA | 0.287
56 | CAATAGTA | 0.168
57 | CTTATTAC | 0.115
58 | GACCTATC | -0.0417
59 | GGGTGAGA | -0.224
60 | AAGATAAT | 0.307
61 | GAACAATC | 0.323
62 | CGAATTAC | 0.135
63 | AAAATGAC | 0.15
64 | ACACACAT | 0.117
65 | AAATTTCA | -0.0112
66 | AGCACTAT | 0.0398

Row | Sequence | PBM E-score
67 | CCGGAACG | -0.0381
68 | ACGGGAAT | 0.0676
69 | TAAACTGA | 0.136
70 | CGCAAGCC | 0.0476
71 | GTACGCTA | -0.178
72 | AATGATTC | 0.306
73 | ACGGTAGC | -0.123
74 | CAACCACA | 0.0032
75 | AAGAAATT | 0.281
76 | AATGGTCA | 0.205
77 | CTCTATTA | 0.152
78 | CTCCACGA | -0.0474
79 | AAAATGGA | 0.197
80 | AATTATAA | 0.253
81 | AGGCAACT | 0.174
82 | ATATTAAC | 0.301
83 | CAGGAAAA | 0.387
84 | TGAAGAAA | 0.134
85 | CCCAGTAC | -0.0948
86 | ATTTTATC | 0.325
87 | CTTTTATC | 0.232
88 | GTAGATAA | 0.333
